SMILES strings stand for the structures. The panel holds about 79,000 compounds, 15% with a hit somewhere; the sample as a whole holds those more often. Values without a mark were called inactive. Calls of active or inactive are those of the source. Rule as the data show it: active = growth inhibition above about 70%; inactive = the rest.

The values below come from PubChem BioAssay (NCI).

This test is described as follows: NCI Yeast Anticancer Drug Screen. Data for the wt2 strain (AID 169).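 Also: 0% = growth of vehicle-treated yeast cultures.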 Particulars: S. cerevisiae wt2 strain growth inhibition, stronger effect = higher value. The protocol: Growth inhibition of yeast strains with defined genetic alterations is measured as a screen for potential anti-cancer activity. Selected strains with alterations in DNA damage repair or cell cycle control were exposed to compounds and growth inhibition was measured relative to vehicle treated controls. The strain used in this assay is wt2

On to `O=C(/N=N/C(=O)Oc1ccccc1)Oc1ccccc1`, for which the growth inhibition reads like this: (at 1.2 µM) -46%; (at 3.7 µM) -48%; (at 11.0 µM) -54%; (at 33.0 µM) -39%; (at 100.0 µM) 48%.
On the same counts, the results for `Cc1cccc(C)c1NC(=O)CCC(=O)C(C)C(=O)c1ccc(O)cc1` (stereo not given) are -1%, -1%, 0%, 0% and -1%.
On the same counts, the results for `COc1ccccc1NC(=O)c1ccc(Cl)cc1` are -1%, -2%, -2%, -3% and -2%.
`Cc1ccnc2c(O)cccc12`: the growth inhibition was -8% (at 1.2 µM); 25% (at 3.7 µM); 80% (active) (at 11.0 µM); 84% (active) (at 33.0 µM); 97% (active) (at 100.0 µM).
`COc1c2c(c3c(c1CCC(=O)O)OC(C)(C)C=C3)OC(C)(C)C=C2`: the growth inhibition is, setting by setting: (at 1.2 µM) -1%; (at 3.7 µM) 2%; (at 11.0 µM) 17%; (at 33.0 µM) 56%; (at 100.0 µM) 98% (active).
Turning to `O=[N+]([O-])c1cc(Cl)ccc1S(=O)(=O)c1ccc(Cl)cc1[N+](=O)[O-]`, the growth inhibition is, setting by setting: (at 1.2 µM) 0%; (at 3.7 µM) 4%; (at 11.0 µM) 21%; (at 33.0 µM) 88% (active); (at 100.0 µM) 84% (active).
Take `CCCCCCCCCCCCOCCOCCOCC(N)=O`: the growth inhibition is, setting by setting: (at 1.2 µM) -26%; (at 3.7 µM) -20%; (at 11.0 µM) -12%; (at 33.0 µM) 97% (active); (at 100.0 µM) 96% (active).
On the same counts, the results for `C[N+](C)([O-])CCCNc1c2ccccc2nc2cccc([N+](=O)[O-])c12` are -1%, 20%, 26%, 84% (active) and 94% (active).
